Bioassay records: PubChem, National Center for Advancing Translational Sciences (NCATS)
D2 ag-1 = Beta-Arrestin HTS for Positive Allosteric Modulators of the Human D2 Dopamine Receptor: Agonists; D(2) dopamine receptor (Homo sapiens), P14416; DiscoveRx PathHunter D2 beta-arrestin, luminescence, 90 min; 100% = 57 uM dopamine signal; activation, % (concentration not given with the values); actives 0.084% (n = 360,000); AID 624465, 2012; in the data active = activation above about 40%; inconclusive = between about 15% and that limit
Target sequence (P14416 whole entry, looked up): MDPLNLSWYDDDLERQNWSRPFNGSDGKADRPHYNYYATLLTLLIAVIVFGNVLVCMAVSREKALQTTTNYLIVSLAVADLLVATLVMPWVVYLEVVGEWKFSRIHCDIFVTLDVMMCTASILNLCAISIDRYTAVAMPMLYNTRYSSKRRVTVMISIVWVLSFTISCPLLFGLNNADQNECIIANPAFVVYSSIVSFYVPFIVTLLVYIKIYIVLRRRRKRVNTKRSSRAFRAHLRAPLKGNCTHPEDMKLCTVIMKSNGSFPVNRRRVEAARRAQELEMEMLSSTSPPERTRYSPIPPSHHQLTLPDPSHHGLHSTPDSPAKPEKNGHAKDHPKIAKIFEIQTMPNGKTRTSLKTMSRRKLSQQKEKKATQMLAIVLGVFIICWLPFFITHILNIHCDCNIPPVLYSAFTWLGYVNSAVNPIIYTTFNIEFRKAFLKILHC
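Agonist mode: compounds alone added to overnight-plated D2 PathHunter cells for 90 min at 37 C, with 57 uM final dopamine (EC100) defining full response. Beta-arrestin recruitment detected by chemiluminescent reagent, read after 1 h at ambient temperature.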
D2 PAM-1 = HTS Assay for Positive Allosteric Modulators of the Human D2 Dopamine Receptor: Primary Screen for Potentiators; potentiation, % at 10 µM; AID 485347, 2010; HEK293 T-REx D2, calcium flux, EC20 dopamine potentiation; D(2) dopamine receptor (Homo sapiens), P14416; actives 0.34% (n = 340,000);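 active = potentiation over 3 SD above the plate norm, cut at about 30% in these data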
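Tetracycline-induced Hek293 Trex D2 cells, force-coupled to calcium, loaded with no-wash calcium dye. Compound added with 180 s kinetic read for agonism, then EC20 dopamine and a further 180 s read for potentiation.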
D2 ag-2 = HTS Assay for Allosteric Agonists of the Human D2 Dopamine Receptor: Primary Screen for Agonists. HEK293 T-REx D2 cells, calcium flux agonist mode. activation, % at 2 µM. actives 0.53% (n = 340,000). AID 485358, 2010;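 active = activation over 3 SD above normal in the single-dose calcium agonist read, cut at about 30% in these data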
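Agonism scored from kinetic calcium signal (1 read/sec, 180 s) following compound pin transfer, after a 10 s baseline. Cells: HEK293 Trex line expressing inducible D2 receptor coupled to calcium, dye-loaded after overnight culture at 30 C.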
D2 antag = HTS Assay for Allosteric Antagonists of the Human D2 Dopamine Receptor: Primary Screen for Antagonists; D(2) dopamine receptor (Homo sapiens), P14416; HEK293 TREx D2 cells, calcium flux, dopamine EC80; inhibition, % at 10 µM; actives 2% (n = 340,000); in the data active = inhibition above about 30%; inactive = below that, where a call was filed
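Compounds are added to dye-loaded, induced HEK293 T-REx cells coupled to calcium release via D2; after a 3 min kinetic read an EC80 dopamine stimulus is given and fluorescence is recorded for 3 more min.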
D2 PAM-2 = Beta-Arrestin HTS for Positive Allosteric Modulators of the Human D2 Dopamine Receptor: Potentiators | D(2) dopamine receptor (Homo sapiens), P14416 | DiscoveRx D2 beta-arrestin cells, luminescence, 90 min; 100% = 57 uM dopamine signal | potentiation, % (concentration not given with the values) | actives 0.23% (n = 360,000); in the data active = potentiation above about 50%; inconclusive = mostly about 30% to 49%
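PathHunter D2 cells, attached overnight at 37 deg C, received compound in DMSO plus dopamine at EC20 (50 nM final) for 90 min at 37 deg C. Beta-arrestin recruitment was read as luminescence after 1 h with detection reagent at ambient temperature.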
Of the large screens only hits and unclear results are named; the others gave an inactive call; ! = not active in a repeat. Shown are actives, neighbours in structure and some others; about 2.4% of the full set was active somewhere.

CCCC(=NCCc1c(C)[nH]c2ccccc12)C1=C(O)CC(c2ccccc2)CC1=O (stereo not given)	none
CCN(C1CCCCC1)S(=O)(=O)c1ccc(S(=O)(=O)NCc2ccncc2)cc1	none (no result: D2 PAM-1, D2 ag-2, D2 antag)
CCCCC(=O)N(C)c1c(C)nc2ccc(C(=O)N3CCN(C(=O)c4ccco4)CC3)cn12	none (no result: D2 PAM-1, D2 ag-2, D2 antag)
CC(=O)Nc1ccc(S(=O)(=O)c2ccc([N+](=O)[O-])cc2)cc1	D2 ag-1 52.7
CCc1ccc(-c2cc(C)no2)cc1S(=O)(=O)NC(C)Cc1ccco1 (stereo not given)	D2 PAM-1 84.5
Cc1cc(NC(=O)CCC(=O)N(Cc2ccco2)C2(C(=O)NC3CCCCC3)CCCCC2)no1	none
Cc1ccc(S(=O)(=O)NCCC(=O)OCC(=O)N(Cc2ccccc2)C(C)(C)C)cc1	none (no result: D2 PAM-1, D2 ag-2, D2 antag)
CCCN1C=CC(=C/C=C(\C#N)C(=O)OCC)C=C1	D2 ag-2 34.5 (no result: D2 ag-1, D2 PAM-2)
COc1cccc(NC(=O)C2C3C=CC(O3)C2C(=O)NCc2cccnc2)c1 (stereo not given)	D2 antag 44
O=C(c1ccc2nc(N3CCOCC3)sc2c1)N1CCC(Cc2ccccc2)CC1	D2 antag 32
CC(=O)Nc1ccc(NC(=O)Nc2cccc(Cl)c2)cc1	none
CNC(=O)c1c[nH]c2ccc(S(=O)(=O)Nc3cccc(Cl)c3C)cc2c1=O	none (no result: D2 ag-1, D2 antag, D2 PAM-2)
N/C(=N\OC(=O)c1ccco1)c1ccccc1	D2 PAM-2 inconclusive
C/C=C(\C)CN1CCN(c2cccc(C)c2C)CC1	D2 antag 85
CC(C)CSc1nnc2c3ccccc3n(C)c2n1	none (no result: D2 ag-2, D2 antag)
Cc1cc2c(cc1[N+](=O)[O-])NC(CNC(C)C)CC2 (stereo not given)	D2 antag 64.8
CC(C)C(=O)n1nc(-c2cccnc2)nc1NCc1ccc(F)cc1	D2 PAM-1 45.8
COc1ccccc1C1CCN(Cc2ccc3ccccc3c2)CC1	D2 antag 85.1
C=CCNC(=O)N1CCCC(C(=O)c2cccc(OC(C)C)c2)C1 (stereo not given)	none
COc1ccccc1C1CCN(Cc2cccc([N+](=O)[O-])c2)CC1	D2 antag 110.0
Oc1[nH]c(N=C2N=c3ccccc3=N2)c2ccccc12	none
FC(F)(F)c1cccc(N2CCN(Cc3ccoc3)CC2)c1	D2 antag 102.5
COc1cc2c(cc1OC)C(=O)C(c1ccc3c(c1)OCO3)CC2 (stereo not given)	none (no result: D2 PAM-1, D2 ag-2, D2 antag)
CCCc1cc(N2CCCC(C(=O)NCc3ccc4c(c3)OCO4)C2)n2ncnc2n1 (stereo not given)	D2 PAM-1 36
Cc1ccc(CN2CCN(CC(=O)NC(C)CCc3ccccc3)C2=O)cc1 (stereo not given)	D2 PAM-1 30
CC(CCc1ccccc1)NC(=O)CN1CCN(Cc2ccccc2)C1=O (stereo not given)	none
C(=Nc1ccc(Nc2ccccc2)cc1)c1ccc2ccccc2c1	D2 PAM-2 52.0
COc1cc(C(=O)NC(=S)Nc2ccccc2N2CCCC2)cc(OC)c1OC	D2 antag 43
CCN(C(=O)CN1C(=O)NC2(CCCc3ccccc32)C1=O)c1ccc(F)cc1 (stereo not given)	none
COc1ccc(-c2cc(=O)oc3cc(OCC(=O)NCCCn4ccnc4)ccc23)cc1	none
COc1ccc(CN2CCC(C(=O)Nc3ccc(Oc4ccccc4)nc3)CC2)cc1F	none
COc1ccccc1NC(=O)CNC(c1ccccc1)c1ccccc1	D2 antag 36 (no result: D2 PAM-1)
O=C(OCC(=O)N1CCCc2ccccc21)c1ccc(S(=O)(=O)C(F)F)cc1	D2 antag 42.3
CCN1CCN(CCOCCOc2ccccc2-c2ccccc2)CC1	D2 antag 60.1 (no result: D2 ag-1, D2 PAM-2)
Cc1ccc(NC(=O)CSCC#N)cc1	D2 antag 87
O=c1c2ccccc2nc2n1CC/C2=C/N1CCN(c2cccc(C(F)(F)F)c2)CC1	D2 antag 48.3
COc1ccccc1/C=C1\SC(=S)N(CCC(=O)Nc2cc(C)on2)C1=O	none (no result: D2 PAM-1)
CCc1cccc(NC(=O)CCS(=O)(=O)c2ccc3nc(C)sc3c2)c1	none (no result: D2 ag-1, D2 antag, D2 PAM-2)
O=C(O)CSCCc1ccccn1	D2 antag 52.8
Cc1ccc(NS(=O)(=O)c2ccc3[nH]c4c(c3c2)CCCCCC4)cc1	none (no result: D2 ag-1, D2 antag, D2 PAM-2)
Cc1ccc(S(=O)(=O)C2(C(=O)Nc3ccc(Cl)c(C(F)(F)F)c3)CC2)cc1	none (no result: D2 ag-1, D2 antag, D2 PAM-2)
CC1CN(C(=O)CCC(=O)NCc2ccc(F)cc2)c2ccccc2S1 (stereo not given)	none
COc1cc(NC(=O)N2CCC(CN3CCCCCC3)CC2)cc(OC)c1OC	none (no result: D2 ag-1, D2 antag, D2 PAM-2)
O=C(NCCc1cnc[nH]1)Nc1cccc(C(F)(F)F)c1	D2 antag 40
CN(C)c1ccc(C(=O)N/N=C/c2cc(Br)cc(Br)c2O)cc1	D2 antag 32.1
CC1(C)C(=S)N(Cc2ccccc2)c2ccccc21	D2 PAM-2 62.5
Cc1[nH]c(=O)[nH]c(=O)c1S(=O)(=O)Nc1ccc(Oc2ccccc2)cc1	none
COc1cccc(N2CCN(C(=O)c3ccc4c(Cl)c5c(nc4c3)CCCC5)CC2)c1	none (no result: D2 ag-1, D2 antag, D2 PAM-2)
O=C(Nc1ccccn1)c1ccc(Cl)c(S(=O)(=O)N2CCOCC2)c1	none
Cc1cc(C(=O)Nc2ccccc2C)on1	none
CCC(=O)Nc1ccc2c(c1)nc(CCN1CCC(C)CC1)n2C	none
COCCN1C(=O)/C(=C/c2ccc(N3CCCC3)cc2C)SC1=S	D2 ag-2 37
Cc1ccn2c(=O)cc(COc3ccc(NC(=O)c4ccccc4F)cc3)nc2c1	none (no result: D2 ag-1, D2 antag, D2 PAM-2)
O=c1c2oc3ccccc3c2n(Cc2cccc(F)c2)c(=O)n1Cc1ccc2c(c1)OCO2	none (no result: D2 ag-1, D2 antag, D2 PAM-2)
Cn1c(=O)n(CCCOc2ccc(Br)cc2)c2ccccc21	D2 antag 32.4
O=C(NCC(F)(F)F)c1csc([C@@H]2O[C@H](CO)[C@H](O)[C@H](O)[C@H]2O)n1	none (no result: D2 PAM-1, D2 ag-2, D2 antag)
CC(=O)c1c(O)c2ccccc2n(C)c1=O	none
Clc1ccc(OCCCNCc2ccccc2)c2ccccc12	D2 antag 41
CCCCOC(=O)c1ccc(NC(C)=O)cc1	none
